Most compounds without a hit are left out; they make up all but 5.9% or so of the library.
ATXN2 expr inh: Primary qHTS for Inhibitors of ATXN expression; 360,000 compounds, 0.72% hits; HEK-293 ATXN2-luciferase reporter, luminescence, 24 h; Potency, µM (highest dose often 57 µM), without a hit: top-dose activity change, negative = inhibition, most hits filed as inhibitors; note: % is set by controls: 0 for no effect and ±100 for the full control effect; nearly all actives have a fitted effect of over 55% in size
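qHTS (up to 57 uM final) was run with 24 h compound exposure of reporter cells at 37 °C. Each well was multiplexed: SteadyGlo luminescence measured ATXN2-luciferase expression after a fluorogenic Gly-Phe-AFC viability readout (25 uM final).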
KB-3-1 cytotox: qHTS assay for MDR1-selective chemotherapeutics: Primary screen using the parental adenocarcinoma cell KB-3-1. 400,000 compounds, 1.4% hits. KB-3-1 viability, CellTiter-Glo ATP luminescence, 72 h. Potency, µM (titrated, usually from 46.1 µM), hits mostly cytotoxic; note: % is set by controls: 0 for no effect and ±100 for the full control effect; nearly all actives have a fitted effect of over 60% in size
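Luminescent ATP read-out (CellTiter-Glo) measures survival of drug-naive KB-3-1 cells after 72 h compound exposure at 37 °C. Titration series was screened from lowest to highest concentration, with DMSO vehicle plates as background controls.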
ATXN viability: Viability Counterscreen for Primary qHTS for Inhibitors of ATXN expression; S2 cells (HEK-293 line with an ATXN2-luciferase reporter) viability, CellTiter-Fluor protease fluorescence, 24 h; 400,000 compounds, 0.49% hits; AID 651635, 2014; Potency, µM (titrated, usually from 56.7 µM), most hits filed as cytotoxic; note: nearly all actives have a fitted effect of over 40% in size
TGFb SMAD3 inh: qHTS for Inhibitors of TGF-b | HepG2 CAGA-GFP TGF-b/SMAD3 reporter, GFP fluorescence, 18 h; TGF-beta stimulated, 500 pg/mL final | Potency, µM (highest dose often 46.1 µM), without a hit: at the top dose activity, negative = inhibition, most hits filed as inhibitors | 410,000 compounds, 1.2% hits; note: % is set by controls: 0 for no effect and ±100 for the full control effect; nearly all actives have a fitted effect of over 65% in size
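HEPG2 CAGA-GFP reporter cells (1000/well, DMEM with 1% FBS) received compounds, then recombinant TGF-beta at 500 pg/mL final for 18 hours at 37 degrees C. Per-cell GFP summed per well was normalised to unstimulated and stimulated DMSO controls before curve fitting.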
KB-V1 cytotox: qHTS assay for MDR1-selective chemotherapeutics: Primary screen using the drug-selected MDR subline cells KB-V1 | KB-V1 MDR cells viability, CellTiter-Glo, 72 h | 400,000 compounds, 3.4% hits | Potency, µM (series often up to 46.1 µM), hits mostly cytotoxic | AID 1347076, 2019; note: % is set by controls: 0 for no effect and ±100 for the full control effect; nearly all actives have a fitted effect of over 60% in size
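Drug-selected KB-V1 cells, grown in DMEM lacking phenol red with 10% FBS, receive compound titrations; after three days at 37 degrees C, surviving cell ATP is quantified by CellTiter-Glo luminescence and responses normalized and curve-fitted.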
HepG2 viability: qHTS for Inhibitors of TGF-b: Cytotox Counterscreen; HepG2 CAGA-GFP viability, ATP luminescence, 18 h; Potency, µM (titrated, usually from 46.1 µM), inactives show at the highest dose activity change, negative = cytotoxicity, most hits filed as cytotoxic; 410,000 compounds, 0.76% hits; AID 588856, 2011
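HepG2 CAGA-GFP cells (1000/well, DMEM with 1% FBS) received compound, then TGF-beta at 500 pg/mL final, and were incubated 18 hours at 37 degrees C. Viability was read by CellTiter-Glo luminescence. Media-only wells were set as complete cell-killing and DMSO as no toxicity.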
Active calls of the source: *; i = inactive; ? = inconclusive; · = no result given; [ ] = dose if it differs, or a comment. Calls come from the whole dose curve; as a rule, active = well fitted curve in the direction sought with a large enough effect; inconclusive = small, poorly fitted or top-dose-only effect, or another doubt; inactive = no such curve, though single readings can be large; an effect the other way counts as inactive or inconclusive. Potency is the fitted concentration of half-maximal effect.

SMILES	ATXN2 expr inh	KB-3-1 cytotox	ATXN viability	TGFb SMAD3 inh	KB-V1 cytotox	HepG2 viability
COc1ccc(OC)c(CCNC(=O)c2nc(-c3ccc(Cl)cc3)n3c2CCCCC3)c1	-21%	?	?	?	i	-9%
COc1ccc(Cl)cc1NC(=O)c1c(NCc2sccc2C)sc2c1CCCC2	·	·	·	?	·	-1%
COc1ccc(-c2cc(C(F)(F)F)nc(N3CCOCC3)n2)cc1OC	-5%	i	i	9%	?	-27%
CCc1nc2ccc(C(=O)Nc3cccc(NS(C)(=O)=O)c3)cn2c1N(CCC(C)C)CCN(C)C	-10%	i	i	-23%	i	-30%
S=C(Nc1ccc(Cl)c(Cl)c1)NC1CCCCC1	?	18µM*	i	?	16µM*	-36%
CN(C)S(=O)(=O)c1cccc(NC(=O)COc2ccccc2C(=O)Nc2ccccc2)c1	·	?	?	-13%	16µM*	-35%
Cc1cc(C)c(S(=O)(=O)Nc2ccc3oc4c(c3c2)CCCC4)cc1C	-36%	i	i	?	i	-89%
C=CC(=O)Oc1ccc(N2Cc3ccccc3C2=O)cc1	·	i	32µM*	?	i	-42%
O=C(N/N=C/c1ccc([N+](=O)[O-])o1)C1CCCC1	-32%	?	i	?	i	-72%
O=C(NCCCN1CCN(c2cccc(Cl)c2)CC1)c1ccc2nc(Cc3ccccc3)oc2c1	?	15µM*	?	?	?	-44%
COC(=O)c1cc2sccc2n1CC(=O)N1CCCc2ccccc21	2%	i	?	?	i	-13%
Cc1c(C(=O)NCC(c2ccc(Cl)cc2)N2CCOCC2)oc2ccccc12 (centres undefined)	-6%	i	?	?	i	-9%
O=C1c2cc([N+](=O)[O-])cc3cc([N+](=O)[O-])cc(c23)C(=O)N1c1ccccn1	?	i	?	5.6µM*	i	2%
Cn1c(=O)c(C(=O)Nc2ccccc2S(N)(=O)=O)c(O)c2ccccc21	39%	i	i	0%	?	-4%
Cc1ccc(Cl)cc1N1CCN(S(=O)(=O)c2c(C)noc2C)CC1	-22%	i	i	-15%	i	-25%
O=C(Nc1cccc(F)c1)C1CCN(c2nnnn2-c2ccccc2)CC1	-15%	?	i	9%	?	-8%
CCc1cc(C(=O)N2CCc3c([nH]c4ccccc34)C2c2ccc(OC)cc2F)no1 (centres undefined)	48%	5.8µM*	i	-18%	?	-8%
C(=N\Nc1ccc2ccccc2n1)/c1ccc2c(c1)OCCO2	?	i	?	16µM*	18µM*	-65%
COc1ccc(C2CC(c3ccccc3)=NN2c2ccc(N)cc2)cc1 (centres undefined)	-31%	?	i	-9%	21µM*	-19%
N#Cc1c(Cl)cccc1N1CCSCC1	16%	?	i	?	23µM*	2%
CCn1c2ccccc2c2cc(NC(=O)COC(=O)c3ccc(O)cc3)ccc21	?	?	i	34%	i	-34%
Cc1cc(N2CCN(C(C(=O)NC3CCCC3)C(C)C)CC2)c2ccccc2n1 (centres undefined)	·	i	·	·	?	·
CC[C@H](C)[C@@H]1NC(=O)[C@H]([C@@H](C)CC)NC(=O)[C@@H](CC(C)C)NC(=O)[C@H](Cc2ccccc2)NC(=O)[C@H](Cc2ccccc2)NC(=O)[C@@H]2CCCN2C(=O)[C@@H]2CCCN2C(=O)[C@H](C(C)C)NC(=O)[C@H](CC(C)C)NC1=O	?	?	28µM*	-8%	i	-3%
CC(=O)c1c(C(C)=O)c(C)n(-c2ccc(C)c(NC(=O)c3ccccc3Cl)c2)c1C	-2%	i	i	?	3.7µM*	-17%
Cc1ccc(NC(=O)Cn2cccc2C2=NC(c3ccccc3)CO2)cc1C (centres undefined)	2%	?	i	-19%	15µM*	-44%
SMILES	ATXN2 expr inh	KB-3-1 cytotox	ATXN viability	TGFb SMAD3 inh	KB-V1 cytotox	HepG2 viability
N#CC(=C(N)Sc1ccc(N)cc1)c1ccccc1C(F)(F)F	7%	·	·	·	·	·
COc1ccc(CNC(=O)c2sc(=O)n(Cc3ccc(C)cc3)c2C)cc1OC	-24%	i	i	-7%	18µM*	-3%
C=CCn1c(=O)c(C(=O)Nc2cccnc2)c(O)c2ccccc21	-7%	i	i	1%	?	-3%
COc1cc(CC(=O)OCC(=O)c2ccc3c(c2)OCCO3)cc(OC)c1OC	6%	1µM*	?	-26%	0.73µM*	-6%
CCc1ccc(CNC(=O)C2CCCN(c3nnc(C)c4c(C)n(-c5ccc(OC)cc5)nc34)C2)cc1 (centres undefined)	-20%	i	?	11µM*	?	10µM*
COc1ccc(CCNC(=O)c2ccc(Cn3c(=O)c4ccccc4n(Cc4ccc(C)cc4)c3=O)cc2)cc1OC	5%	i	i	1%	i	0%
O=C(CN1CCOCC1)N/N=C/c1ccco1	-7%	i	i	-10%	i	0%
O=C(CSc1nnc(-c2ccccc2Cl)n1Cc1ccco1)Nc1ccc2c(c1)OCCO2	5%	i	?	0%	i	0%
CCOc1cc(/C=C2\CN(CC)C/C(=C\c3ccc(O)c(OCC)c3)C2=O)ccc1O	?	?	?	5.6µM*	?	8.9µM*
Cc1ccc(NC(=S)NNC(=O)c2ccc(N3CCOCC3)c([N+](=O)[O-])c2)cc1Cl	-13%	?	i	?	16µM*	-44%
CCCOc1cccc(-c2nn(-c3ccccc3)cc2/C=C(\C#N)C(=O)NCCCn2ccnc2)c1	-15%	i	i	1%	18µM*	-18%
O=C(Nc1ccn(CCCNCC(c2ccccc2)c2ccccc2)c(=O)n1)OCc1ccccc1	?	i	?	16µM*	i	-116%
CC(C)CN(C(=O)COC(=O)C12CC3CC(CC(C3)C1)C2)c1c(N)n(Cc2ccccc2)c(=O)[nH]c1=O	14µM*	?	22µM*	3%	i	3%
Cc1ccc(C(=O)Nc2cccc(-c3nc(CNC(=O)C4(C)CC4)c(C)o3)c2)s1	·	·	i	·	·	·
CS(=O)(=O)N(Cc1ccc(Cl)cc1)c1ccc(C(=O)NCCSc2ccccn2)cc1	-19%	?	i	?	5.8µM*	1%
